Experimental data from PubChem BioAssay AID485297 (National Center for Advancing Translational Sciences (NCATS), 2010).
In all, about 320,000 compounds went through this assay and about 9,100 (2.8%) were called active. Another 3% or so got no clear call; they are omitted. The sample as a whole holds a higher share of actives than the screen did. Values without a mark were called inactive. The call rests on the fitted dose curve; in most records, active means well fitted activation curve with a large enough effect; inconclusive means small, poorly fitted or top-dose-only effect; inactive means no such curve, though single readings can be large or run the other way.

Test: qHTS Assay for Rab9 Promoter Activators; further: nearly all actives have a fitted effect of over 60% in size; on activation, negative = inhibition: % of control where 0% means no effect
Settings: Huh7 Rab9 promoter-luciferase reporter, luminescence, 24 h; series mostly up to 9.22 µM; activation, negative = inhibition: at the top concentration
Method in brief: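 Promoter activation is measured as luciferase luminescence in Huh7 cells stably transfected with a Rab9 promoter–luciferase construct, following 24 h compound exposure at 37 °C and 10 min reagent incubation at ambient temperature.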
Potency means the concentration at half of the fitted maximal effect.

Point of comparison: `Cc1noc(C)c1COc1ccc(C(=O)NCCOc2ccccc2)cc1`, “activation, negative = inhibition” value 20.5%. Against it:
- COc1cc(C(=O)NCC2(c3ccccc3)CCCC2)ccc1OC(C)C — lower, -3.81%
- Cc1cc2nc(C)n(CCCNC(=O)Nc3ccccc3)c2cc1C — lower, -2.07%
- Cc1nc2cc(NC(=O)NC3CC3)ccc2n1C — lower, 17.9%
- CC(=O)Cn1cnc2c(cnn2-c2ccccc2)c1=O — lower, 14.2%
- CN(C(=O)COc1ncnc2c1cnn2-c1ccccc1)C1CCCCC1 — lower, -10.6%
- c1ccc2cc(CCCc3cc4ccccc4cn3)ncc2c1 — lower, -1.89%
- COc1ccc(OCCCC(=O)NCCc2ccccc2)cc1 — lower, -0.814%
- CCCCCCCCC(=O)NCCOc1ccccc1 — lower, 0.417%
- CCCc1ccc(OCCNC(=O)c2ccco2)cc1 — higher, 28.3%
- CN(c1ccccc1)S(=O)(=O)c1ccc(C(=O)NCCc2ccccc2)cc1 — higher, 27.2%
- O=C(CCNC(=O)c1ccc(Br)cc1)NCCCc1ccccc1 — lower, -0.377%
- CC1(C)NC(=O)N(CC(=O)N2CCN(S(=O)(=O)c3ccccc3F)CC2)C1=O — lower, -3.99%
- CC(=O)Nc1ccc(NC(=O)CSc2nnc(C3CC3)n2-c2ccccc2)cc1 — lower, -4.66%
- CCC(C)C(N=C1NS(=O)(=O)c2ccccc21)C(=O)N1CCC(C)CC1 (stereo not drawn) — lower, 3.36%
- Cc1ccc(C)c(NC(=O)c2ccc3nccnc3c2)c1 — lower, 9.71%
- O=C(NCCc1ccc(F)cc1)c1ccc(S(=O)(=O)N2CCCCC2)cc1 — lower, -0.716%
- CC(=O)Nc1ccc(NC(=O)COC(=O)c2ccccc2C(=O)c2ccccc2)cc1 — lower, -6.29%
- CCN(CC)S(=O)(=O)c1ccc2[nH]c(=O)cc(C(=O)N(C)C3CCS(=O)(=O)C3)c2c1 (stereo not drawn) — lower, 10.2%
- Cc1ccccc1Nc1nc(N)nc(COC(=O)CCC(=O)c2ccc(F)cc2)n1 — lower, 1.65%
- O=C(Nc1nnc(-c2ccc(F)cc2)s1)c1c(F)cccc1Cl — lower, 0.179%
- NNC(=O)c1cccc(COCC(F)(F)C(F)F)c1 — lower, 2.34%
- CCOC(=O)c1cc(C(C)C)sc1NC(=O)COC(=O)c1nccnc1N — lower, -5.34%
- COCC(C)NC(=O)c1ccc(-n2nc(C(F)(F)F)cc2-c2cccs2)cc1 (stereo not drawn) — lower, -0.235%
- C=CCn1c(=NC(=O)c2ccc(S(=O)(=O)N3CCCC3)cc2)sc2cc(NC(C)=O)ccc21 — lower, -11.8%
- C=CCn1c(CCNC(=O)c2cccs2)n[nH]c1=S — lower, 2.05%
- Cc1cccc(NS(=O)(=O)c2cccc(C(=O)NNC(=O)c3ccccc3O)c2)c1 — lower, -12.8%
- O=C(CSc1ccccc1)Nc1cccc(S(=O)(=O)N2CCCCC2)c1 — lower, -0.555%
- CCN(c1ccccc1)S(=O)(=O)c1ccc(OCC(=O)N2CCCC2)cc1 — lower, 1.98%
- CC(=O)Nc1ccc(SC[C@H](Cc2ccccc2)N2CC[C@@H](C)CCC2=O)cc1 — lower, -2.39%
- COc1cccc(-c2nnc(N(C)C(=O)c3ccno3)s2)c1 — higher, 21.5%
- COc1cc(OC)cc(-c2nnc(N(C)C(=O)c3ccncc3)s2)c1 — lower, 9.75%
- O=C(CNc1ccccc1N1CCCC1=O)Nc1cc(Cl)ccc1-n1cncn1 — lower, -4.84%
- Cc1c(Br)c([N+](=O)[O-])nn1CC(=O)N1CCN(Cc2ccccc2)CC1 — lower, -0.94%
- O=C(COC(=O)c1cc(=O)[nH]c2ccccc12)NCc1cccc(Cl)c1 — lower, 1.13%
- COc1cccc(C(=O)NCCSc2ccc(Br)cc2)c1 — lower, -5.78%
- COc1ccc(C(=O)NCc2nnc(SCCOc3ccccc3)n2C)cc1 — lower, -2.55%
- CCNC(=O)N1CCN(S(=O)(=O)c2ccc3c(c2)OCCCO3)CC1 — lower, -0.383%
- COc1ccc(OC)c(/C=N/NC(=O)c2ccc[n+](CC(=O)c3ccccc3)c2)c1 — lower, 10.5%
- O=c1c2ccccc2nc2n1C(CSc1ccc(Cl)cc1)CN2 (stereo not drawn) — lower, -4.15%
- O=C(/C=C/c1ccc2c(c1)OCO2)NCc1cn2cc(Cl)ccc2n1 — lower, -1.87%
- COc1cc2ccccc2cc1C(=O)Nc1ccc(NC(=O)c2cccs2)cc1 — lower, 2.39%
- O=C(Nc1ccc(NC(=O)c2cccs2)cc1)c1ccc2ccccc2c1 — lower, 11.8%
- COc1ccc(S(=O)(=O)N2CCN(CC(=O)N3c4ccccc4CC3C)CC2)cc1OC (stereo not drawn) — lower, -4.56%
- Nc1nc(SCC(=O)Nc2ccc(Cl)c([N+](=O)[O-])c2)n[nH]1 — lower, -2.62%
- C/C=C\C=C\C(=O)N1CC2(CC(c3cccc(NC(=O)/C(C)=C\C)c3)=NO2)C[C@H]1C(N)=O (stereo partly drawn) — lower, -10.8%
- COc1ccccc1C1CCN(C(=S)Nc2ccc(Br)cc2)CC1 — lower, 3.49%
- CC(C(=O)N1CCc2ccccc21)N(C)CC(=O)Nc1ccc(F)cc1 (stereo not drawn) — lower, -0.555%
- CN(CCOc1ccccc1)C(=O)c1cc(COc2c(F)cccc2F)on1 — lower, 3.49%
- CCn1ccnc1CN(C)C(=O)c1cc(COc2ccc(-n3cncn3)cc2)on1 — lower, -0.6%
- CN(Cc1cnccn1)C(=O)c1cc(COc2cccc(C(F)(F)F)c2)on1 — higher, 29.7%
- CN(Cc1cccnc1)C(=O)c1cc(COc2ccc3ncccc3c2)on1 — lower, -26.6%
- COc1ccc(C(=O)N2CCN(c3ncccn3)CC2)cc1S(=O)(=O)N1CCOCC1 — lower, -2.99%
- COc1cccc(NC(=O)CN(C)C(=O)/C=C/c2cn(-c3ccccc3)nc2-c2cccs2)c1 — lower, -3.55%
- CN(C)CCn1c(=S)[nH]c2ccc(Cl)cc2c1=O — lower, 2.67%
- O=C(NCC#CCSc1nnc(-c2cccc3ccccc23)o1)c1cccs1 — lower, 2.25%
- COCCN(C(=O)CC1CCCCC1)c1c(N)n(CC(C)C)c(=O)[nH]c1=O — lower, 0.171%
- O=C(Nc1ccc(S(=O)(=O)N2CCCCC2)cc1)C1CCN(C(=O)c2ccc(F)cc2)CC1 — lower, -6.42%
- Cc1ccc(S(=O)(=O)N(C)C)cc1NC(=O)CN1c2cccc3cccc(c23)S1(=O)=O — lower, 11%
- COc1ccccc1CC(=O)Nc1ccc(F)cc1F — lower, 6.21%
- COc1cc(OC)cc(C(=O)OCC(=O)Nc2ccc(F)cc2F)c1 — lower, 1.48%
- COc1ccc(C(=O)Nc2cccc(S(C)(=O)=O)c2)cc1 — lower, -1.5%
- COc1ccc(NC(=O)c2ccc(C#CC(C)(C)O)cc2)cc1 — higher, 27.7%
- COc1ccc(NC(=O)CC2SC(N3CCCCC3)=NC2=O)cc1OC (stereo not drawn) — lower, -4.88%
- CCCc1ccc(C(=O)COC(=O)CN2C(=O)NC3(CCCCC3C)C2=O)cc1 (stereo not drawn) — lower, 0.0937%
- CCC(C)NC(=O)CCCc1ccccc1 (stereo not drawn) — lower, 15.2%
- O=C(CCCc1ccccc1)NCc1ccccc1 — lower, 15.9%
- COc1ccc2nc(NC(=O)[C@@H]3CCCN3C(=O)c3cccs3)sc2c1 — lower, -2.14%
- CCc1noc(C)c1C(=O)Nc1nc2ccc(OC)cc2s1 — lower, 4.53%
- CS(=O)(=O)c1ccc2nc(NC(=O)C3CCCCC3)sc2c1 — lower, 14.4%
- CCn1c(SCC(=O)Nc2nc3ccc(OC)cc3s2)nnc1-c1ccoc1C — higher, 28.2%
- C=CCN(c1ccccc1C(=O)NCC(=O)OCC)S(=O)(=O)c1ccc(C)cc1 — lower, -9.66%
- COc1cc(C#Cc2ccc3cc(CCCO)oc(=O)c3c2)cc(OC)c1 — lower, -2.52%
- O=C(O)c1cc(S(=O)(=O)Nc2ccc3cn[nH]c3c2)ccc1Br — lower, 0.286%
- O=C(CN1C(=O)NC2(CCOc3ccccc32)C1=O)NCc1ccc(F)cc1 (stereo not drawn) — lower, -0.457%
- CCOc1ccc(OCC(=O)OC(C)C(=O)NC2CCCCC2C)cc1 (stereo not drawn) — lower, -4.77%
- Cc1ccc(-c2noc(CSc3nnc(-c4cccs4)n3C)n2)cc1 — lower, 5.25%
- Cc1ccc(-c2noc(CSc3nnc(-c4ccncc4)n3-c3ccc(F)cc3)n2)cc1 — lower, -5.23%
- O=C(NCc1cccnc1)c1nc(-c2cccs2)no1 — lower, 7.62%
- COc1nc(-c2ccc(Cl)cc2)ccc1-c1noc(-c2cccs2)n1 — lower, 14.7%
- c1ccc(CCc2nc(-c3ccncc3)no2)cc1 — lower, 5.11%
- Clc1ccc(-n2nnnc2-c2cnc(-c3ccccn3)nc2-c2cccs2)cc1 — lower, 0.51%
- COc1cccc(C2=CC(=O)C[C@H](c3ccc(OC)c(OC)c3)C2)c1 — lower, 0.14%
- Cc1ccc(NC(=O)CCCNC(=O)c2ccc(Cl)cc2)cc1S(=O)(=O)N1CCCCC1 — lower, 0.323%
- CN(CCc1ccccn1)C1CCCN(S(=O)(=O)c2ccccc2Cl)C1 (stereo not drawn) — lower, 5.86%

In the case of `Cc1nc2cc(NC(=O)Nc3cccc(F)c3)ccc2n1C`, the Potency is reported as 0.0891 µM (active).
In the case of `c1ccc(-n2ncc3c2ncn2c(C4CCCCC4)nnc32)cc1`, the Potency is reported as 3.98 µM (active).
For `CCCOc1ccc(C(=O)NCCc2ccccc2)cc1`, the Potency was 0.447 µM (active).
In the case of `CC(C)c1ccc(C(=O)NCCCc2ccccc2)cc1`, the Potency is reported as 3.16 µM (active).
With `O=C(NCCOc1ccccc1)c1ccccc1` the Potency was 0.708 µM (active).
In the case of `O=C(NCCc1ccc(F)cc1)c1ccc2nccnc2c1`, the Potency is reported as 1.12 µM (active).
With `CC(C)c1cc(C(N)=O)c(NC(=O)c2cccc(COc3ccc(Br)cc3)c2)s1` the Potency was 1.26 µM (active).
With `C=CCn1c(=NC(=O)c2cccs2)sc2cc(NC(C)=O)ccc21` the Potency was 3.98 µM (active).
For `CN(C(=O)c1ccccn1)c1nnc(-c2ccccn2)s1`, the Potency was 3.55 µM (active).
In the case of `COc1ccc(C(=O)NCCSc2ccccc2C)cc1`, the Potency is reported as 0.794 µM (active).
For `Clc1ccc2nc(CSc3ccccc3)cn2c1`, the Potency was 0.316 µM (active).
For `O=C(Nc1ccc2oc(-c3ccc4ccccc4c3)nc2c1)c1cccs1`, the Potency was 1.26 µM (active).
For `Cc1cc(CN(C)C(=O)c2cc(COc3ccc(C)c(C)c3)on2)n[nH]1`, the Potency was 2 µM (active).
With `Cc1ccc(OCc2cc(C(=O)N(C)CCc3ccccc3)no2)cc1C` the Potency was 3.98 µM (active).
In the case of `CN(C)CCN=c1cc(-c2ccccc2)oc2ccc(Cl)cc12`, the Potency is reported as 2.82 µM (active).
For `COc1ccc(NC(=O)c2ccc(OC)cc2)cc1`, the Potency was 1.41 µM (active).
In the case of `COc1ccc(C(=O)Nc2ccc(F)cc2F)cc1`, the Potency is reported as 2.51 µM (active).
For `C=CCN1CCN(C(=O)CCCc2ccccc2)CC1`, the Potency was 0.1 µM (active).
With `COc1ccc2nc(NC(=O)NC3CCCCC3)sc2c1` the Potency was 2 µM (active).
For `COc1ccc2nc(NC(=O)c3ccc(Br)s3)sc2c1`, the Potency was 2.24 µM (active).
For `Cc1ccc(-c2nc(-c3ccncc3)no2)c(C)c1`, the Potency was 2.51 µM (active).
In the case of `c1ccc(-c2noc(-c3cccs3)n2)nc1`, the Potency is reported as 0.355 µM (active).
For `c1csc(-c2nc(-c3ccncc3)no2)c1`, the Potency was 2.51 µM (active).
